Bioassay records: PubChem BioAssay, National Center for Advancing Translational Sciences (NCATS)
HTT promoter inh – Primary qHTS for Identification of Small Molecule Inhibitors of Huntingtin Promoter Activity. HEK293 HTT promoter firefly luciferase reporter, 24 h. AID 1508623, 2021. 48,000 tested, 0.93% active. Potency, µM (top dose mostly 57.5 µM), hits mostly inhibitors; note: nearly all actives have a fitted effect of over 50% in size
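Quantitative HTS used concentration series of up to 57.5 uM final on HEK293 luciferase reporter cells, 24 h at 37 degrees C. Readout was Dual-Glo firefly luminescence.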
GALC G270D up – A Novel Cell-Based Assay to Identify Small Molecules for B -Galactocerebrosidase; P54803; 145M-Twi-hGALC-G270D cells (Twitcher mouse brain line with human GALC G270D), HMU-beta-Gal fluorescence, 48 h; Potency, µM (doses to about 57.5 µM), most hits filed as activators; 45,000 tested, 0.1% active; AID 1159614, 2016; note: nearly all actives have a fitted effect of over 65% in size
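Mutant human GALC (G270D), stably expressed in a Twitcher mouse brain cell line lacking endogenous GALC, is measured in live-treated cells via 6-hexadecanoylamino-4-methylumbelliferyl-β-galactoside hydrolysis (0.1 mM final, pH 5.2) with fluorescent detection.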
NTMT1 inh – Primary qHTS for Inhibitors of N-terminal methyltransferase 1 (NTMT1): MTaseGlo Assay; N-terminal Xaa-Pro-Lys N-methyltransferase 1 (Homo sapiens), Q9BV86; 59,000 tested, 2.5% active; NTMT1 MTase-Glo SAH luminescence, purified enzyme; AID 1645870, 2021; Potency, µM (doses to about 114 µM), most hits filed as inhibitors; note: nearly all actives have a fitted effect of over 65% in size
Target sequence (Q9BV86 whole entry, looked up): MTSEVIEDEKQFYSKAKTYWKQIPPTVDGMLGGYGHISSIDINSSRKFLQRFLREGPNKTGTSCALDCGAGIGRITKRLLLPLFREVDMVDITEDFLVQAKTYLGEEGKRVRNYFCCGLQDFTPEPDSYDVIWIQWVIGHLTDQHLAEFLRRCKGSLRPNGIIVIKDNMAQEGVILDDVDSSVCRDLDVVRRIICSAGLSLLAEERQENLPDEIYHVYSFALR
HTT-AS act – Primary qHTS for Identification of Small Molecule Activators of Huntingtin-Antisense Promoter Activity; HEK293 HTT-AS promoter firefly luciferase reporter, 24 h; response scale: percent change from vehicle, -100% = no light; Potency, µM (doses to about 57.5 µM), usual class: activators; 48,000 tested, 0.24% active; AID 1508624, 2021; note: nearly all actives have a fitted effect of over 55% in size
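HEK293 cells carrying firefly luciferase reporters were seeded at 2,500 per well in Opti-MEM and cultured for 24 h. They were then treated with compounds at up to 57.5 uM final for 24 h at 37 degrees C before Dual-Glo luminescence readout.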
DYRK1A KinaseGlo – Assay for Inhibitors of Dual-Specificity Tyrosine-(Y)-Phosphorylation Regulated Kinase 1A (Kinase-Glo assay); shares compounds with NTMT1 inh; recombinant DYRK1A, Kinase-Glo ATP depletion luminescence; Potency, µM (highest dose often 76.9 µM), hits mostly inhibitors; 100 tested, 80% active; AID 2705, 2010
HSD17B4 inh – Extended Characterization of HPGD Inhibitors: Counterscreen Against HSD17b4; shares compounds with NTMT1 inh; purified HSD17B4, estradiol/NAD+, NADH fluorescence; Potency, µM (top dose mostly 57.1 µM), actives largely listed as inhibitors; 230 tested, 10% active
ALDH1A1 inh – Extended Characterization of HPGD Inhibitors: Counterscreen Against ALDH1A1. shares compounds with NTMT1 inh. recombinant ALDH1A1, NADH fluorescence, propionaldehyde/NAD+. Potency, µM (series often up to 57.1 µM), hits mostly inhibitors. 230 tested, 93% active. AID 743195, 2013
NNMT counter – Counterscreen qHTS for Inhibitors of N-terminal methyltransferase 1 (NTMT1): NNMT MTaseGlo assay; shares compounds with NTMT1 inh; NNMT MTase-Glo luminescence, SAH detection; Potency, µM (doses to about 57.1 µM), usual class: inhibitors; 120 tested, 10% active; AID 1645878, 2021
Target sequence (P40261 whole entry, looked up): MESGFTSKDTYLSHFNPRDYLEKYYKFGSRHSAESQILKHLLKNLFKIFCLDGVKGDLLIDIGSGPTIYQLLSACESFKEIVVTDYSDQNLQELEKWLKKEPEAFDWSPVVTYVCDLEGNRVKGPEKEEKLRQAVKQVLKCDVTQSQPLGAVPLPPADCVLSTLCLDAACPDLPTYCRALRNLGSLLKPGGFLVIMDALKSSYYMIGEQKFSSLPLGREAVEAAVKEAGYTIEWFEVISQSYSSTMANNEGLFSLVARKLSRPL
Large screens that a line does not name were inactive (follow-up assays come after a bar, where shown). Only some compounds are listed: those with a hit (about 2.7% of all), similar ones and a draw of the others. Calls come from the whole dose curve; as a rule, active = well fitted curve in the direction sought with a large enough effect; inconclusive = small, poorly fitted or top-dose-only effect, or another doubt; inactive = no such curve, though single readings can be large; an effect the other way counts as inactive or inconclusive.

O=C(Nc1ccccc1)Nc1ccc(-c2ccc(C(=O)C3CCCC3C(=O)O)cc2)cc1 (stereo unspecified)	none (no result: HTT promoter inh, GALC G270D up, HTT-AS act)
CC/C(=C(\c1ccc(O)cc1)c1ccc(OCCNC)cc1)c1ccccc1	NTMT1 inh 22µM (no result: HTT promoter inh, GALC G270D up, HTT-AS act) | NNMT counter inconclusive
Cc1nc(CNc2ncnc3ccc(-c4oc(-c5ccccc5)nc4C)cc23)cs1	NTMT1 inh inconclusive (no result: HTT promoter inh, GALC G270D up, HTT-AS act) | DYRK1A KinaseGlo inconclusive
CN(C)c1cnc2c(O)ccc(C(=O)O)c2c1	none (no result: HTT promoter inh, GALC G270D up, HTT-AS act)
COc1ccccc1N1CCN(C(=O)C2CCCN(S(=O)(=O)c3ccc4c(c3)CCCN4C(C)=O)C2)CC1 (stereo unspecified)	HTT promoter inh inconclusive
Cc1nc(CNc2ncnc3ccc(-c4sc(C)nc4C)cc23)cs1	NTMT1 inh inconclusive (no result: HTT promoter inh, GALC G270D up, HTT-AS act) | DYRK1A KinaseGlo 8.2µM
CC(CNS(=O)(=O)C(C)C)c1ccc(-c2ccc(C#N)cc2)cc1 (stereo unspecified)	none (no result: HTT promoter inh, GALC G270D up, HTT-AS act)
N#Cc1ccc(Nc2nc(-c3ccc(O)cc3O)cs2)cc1C(F)(F)F	NTMT1 inh inconclusive (no result: HTT promoter inh, GALC G270D up, HTT-AS act) | NNMT counter inactive
CN(C)c1ccc(Nc2nc(N)n(C(=O)c3c(F)cccc3F)n2)cc1	NTMT1 inh inconclusive, HTT-AS act 24µM (no result: GALC G270D up) | NNMT counter inactive
Cc1nc(CNc2ncnc3ccc(-c4ccoc4C)cc23)cs1	none (no result: HTT promoter inh, GALC G270D up, HTT-AS act) | DYRK1A KinaseGlo 7.3µM
CN(C)C(CCOc1cccc2ccccc12)c1ccccc1 (stereo unspecified)	none (no result: HTT promoter inh, GALC G270D up, HTT-AS act)
Cc1onc(-c2ccccc2Cl)c1C(=O)N(C)c1ccc(Cl)cc1	none (no result: HTT promoter inh, GALC G270D up, HTT-AS act)
COc1ccc(CN(CCN(C)C)c2ncccn2)cc1	none
Cc1ccc(-n2c(C)cc(-c3nnc4n3CCCCC4)c2C)cc1	none (no result: HTT promoter inh, GALC G270D up, HTT-AS act) | HSD17B4 inh inactive | ALDH1A1 inh inconclusive
Cc1ccc(-c2cn(-c3ccc(Cl)cc3)c(S(=O)(=O)CC(=O)Nc3ccccc3)n2)cc1	HTT-AS act inconclusive
CN=c1nc(-c2ccccc2)n(-c2ccccc2)s1	none (no result: HTT promoter inh, GALC G270D up, NTMT1 inh, HTT-AS act) | NNMT counter 22µM
Cc1cc(-c2nnc3n2CCCCC3)c(C)n1-c1cccc(C(F)(F)F)c1	none (no result: HTT promoter inh, GALC G270D up, HTT-AS act) | HSD17B4 inh inactive | ALDH1A1 inh inconclusive
CC(C)c1ccccc1-c1nc(NCc2ccc(-c3cccnc3)cc2)c2ccccc2n1	none (no result: HTT promoter inh, GALC G270D up, HTT-AS act)
CCCNc1ccc2ncc(-c3ccc4[nH]ncc4c3)n2n1	NTMT1 inh 28µM (no result: HTT promoter inh, GALC G270D up, HTT-AS act) | NNMT counter 14µM
